Laboratory results as given in PubChem BioAssay AID2728 (Broad Institute, 2010).
The other results are listed elsewhere or left out. Inconclusive results are not listed. Values without a mark were called inactive.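 Rule for the calls: active = every replicate shows growth inhibition above 50%; inconclusive = at least half but not all replicates above 50% inhibition; inactive = under half of replicates above 50% inhibition.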

Test: growth inhibition of V. harveyi BB721, confirmation, cytotoxicity control for AI-2 quorum sensing inhibitors, strain BB721, absorbance OD600 (AID 2728)
Conditions: Vibrio harveyi BB721 growth, 9 h, at 7.5 µM, stronger effect = higher value
In the case of Cc1ccc(Oc2cnn(-c3ccccc3)c(=O)c2Br)cc1, the growth inhibition is reported as 4.98%.
Compound CCOC(=O)c1nn(-c2cccc(C)c2)cc1C(=O)c1ccccc1 has a growth inhibition of -7.63%.
O=C(Cn1cnc2ccccc2c1=O)Nc1cccc(S(=O)(=O)N2CCCCC2)c1 gave a growth inhibition of 14%.
In the case of O=C(COC(=O)C1CCCCC1)Nc1ccc([N+](=O)[O-])cc1, the growth inhibition is reported as -40.8%.
Work on Cc1cccc(CSc2ccc(-c3cccs3)nn2)c1 yielded a growth inhibition of -12.7%.
Cc1cc(CN(C)C(=O)c2cc(COc3ccc(C)c(C)c3)on2)n[nH]1 showed a growth inhibition of 28.4%.
COc1ccc(/C(N)=N/OC(=O)Cc2ccccc2)cc1 showed a growth inhibition of -4.72%.
N/C(=N\OC(=O)CCc1ccccc1)c1cccnc1 showed a growth inhibition of 0.547%.
Compound CC(C)(C)c1ccc(OC2=CS(=O)(=O)c3ccccc32)cc1 has a growth inhibition of 26.8%.
In the case of CC(CNc1ccc([N+](=O)[O-])cc1)NC(=O)c1ccccc1Br (stereo unspecified), the growth inhibition is reported as -16.1%.
For Cc1ccsc1C(=O)OCC(=O)c1cc2ccccc2o1, the growth inhibition was 4.04%.
In the case of Cc1nn(CC(=O)Nc2ccc(F)cc2)c(=O)c2ccccc12, the growth inhibition is reported as 0.351%.
For O=C(COc1ncnc2ccccc12)NC(=O)NCc1ccccc1, the growth inhibition was 27.2%.
With Cc1ccccc1NC(=O)CCOc1ccccc1 the growth inhibition was -7.16%.
Compound COC(=O)c1ccc(SCc2ccccc2)nc1 has a growth inhibition of -21%.
In the case of Cc1ccc(NS(=O)(=O)c2ccc3c(c2)NC(=O)CO3)cc1, the growth inhibition is reported as 18.2%.
S=C(NCc1ccc(Cl)cc1)NC1CCCCC1 showed a growth inhibition of 12.8%.
For COc1cccc(NC(=O)NCc2ccc(F)cc2)c1, the growth inhibition was -16.1%.
O=C(CCC(=O)c1cccs1)Nc1nc2ccccc2s1 showed a growth inhibition of -0.412%.
In the case of O=C(/C=C/c1ccc2c(c1)OCO2)NCc1ccc(F)cc1, the growth inhibition is reported as 16.5%.
For O=C(/C=C/c1ccc2c(c1)OCCO2)c1ccc(O)cc1, the growth inhibition was -21.7%.
Work on CC(=O)c1cccc(OCc2cc(C(=O)NC(C)Cc3cccnc3)no2)c1 (stereo unspecified) yielded a growth inhibition of 8.38%.
For O=C1COc2ccc(S(=O)(=O)Nc3ccc(OC(F)(F)F)cc3)cc2N1, the growth inhibition was 55%.
Compound Cc1ccc(NC(=O)C2CC2c2ccccc2)cc1 (stereo unspecified) has a growth inhibition of 7.3%.
Compound O=C(c1cc(-c2cccc(O)c2)on1)N1CCc2ccccc2C1 has a growth inhibition of 2.13%.
With COC(=O)C1CCN(C(=O)c2ccc3oc(Cc4ccc(Cl)cc4)nc3c2)CC1 the growth inhibition was 19.1%.
For CCOc1ccc(/C=N/NC(N)=S)cc1, the growth inhibition was 18%.
With CN(Cc1cnccn1)C(=O)c1cc(COc2cccc(C(F)(F)F)c2)on1 the growth inhibition was 18.2%.
In the case of O=C(Nc1ccc(F)c(Cl)c1)C1CCN(S(=O)(=O)c2cccnc2)CC1, the growth inhibition is reported as 14.5%.
Cc1ccc(Cc2nc(-c3cccc(C)c3)no2)cc1 gave a growth inhibition of 19.7%.
Cc1cc(C(=O)OCC(=O)Nc2ccc(F)c(F)c2)c(C)o1 gave a growth inhibition of -6.2%.
